From the supplement of paper PMC8728848
Only a selection was taken, and the strongest signals are over-represented in it overall.

Key:
Assay in all cases: glycan array binding signal (z-score within array); higher = stronger binding
Details in all cases: glycan notation: IUPAC condensed, linker removed
Fuc(a1-2)Gal = molecular target: Fuc(a1-2)Gal
How it was run: (§1)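 The binding signal is a Z-score computed within each array and averaged over linkers. Arrays of the same protein sequence at different concentrations or buffers were also averaged together. Data originate from 3228 arrays in the Consortium for Functional Glycomics database, kept only where the protein sequence was available.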

Fuc(a1-2)Gal(b1-3)GalNAc = molecular target: Fuc(a1-2)Gal(b1-3)GalNAc
How it was run: as §1

[1] = molecular target: Fuc(a1-2)Gal(b1-3)GlcNAc(b1-2)Man(a1-3)[Fuc(a1-2)Gal(b1-3)GlcNAc(b1-2)Man(a1-6)]Man(b1-4)GlcNAc(b1-4)[Fuc(a1-6)]GlcNAc
How it was run: as §1

[2] = molecular target: Fuc(a1-2)Gal(b1-4)GlcNAc(b1-3)Gal(b1-4)GlcNAc(b1-3)Gal(b1-4)GlcNAc
How it was run: as §1

[3] = molecular target: Fuc(a1-2)Gal(b1-4)GlcNAc(b1-3)[Fuc(a1-3)[Gal(b1-4)]GlcNAc(b1-6)]Gal(b1-4)Glc
How it was run: as §1

[4] = molecular target: Fuc(a1-2)Gal(b1-4)[Fuc(a1-3)]GlcNAc(b1-3)[Neu5Ac(a2-6)Gal(b1-4)GlcNAc(b1-6)]Gal(b1-4)Glc
How it was run: as §1

[5] = molecular target: Fuc(a1-2)[GalNAc(a1-3)]Gal(b1-4)Glc
How it was run: as §1

[6] = molecular target: Fuc(a1-3)[Gal(b1-4)]GlcNAc(b1-3)Gal(b1-4)[Fuc(a1-3)]GlcNAc
How it was run: as §1

[7] = molecular target: Gal(a1-3)Gal(b1-3)GlcNAc(b1-2)Man
How it was run: as §1

Gal(b1-3)GlcNAc = molecular target: Gal(b1-3)GlcNAc
How it was run: as §1

[8] = molecular target: Gal(b1-3)GlcNAc(b1-3)Gal(b1-4)GlcNAc
How it was run: as §1

[9] = molecular target: Gal(b1-3)GlcNAc(b1-3)Gal(b1-4)[Fuc(a1-3)]GlcNAc
How it was run: as §1

Gal(b1-4)GlcNAc(b1-2)Man = molecular target: Gal(b1-4)GlcNAc(b1-2)Man
How it was run: as §1

[10] = molecular target: Gal(b1-4)GlcNAc(b1-2)Man(a1-3)[Man(a1-6)]Man(b1-4)GlcNAc(b1-4)GlcNAc
How it was run: as §1

[11] = molecular target: Gal(b1-4)GlcNAc(b1-2)Man(a1-6)Man(b1-4)GlcNAc(b1-4)GlcNAc
How it was run: as §1

[12] = molecular target: Gal(b1-4)GlcNAc(b1-3)Gal(b1-3)GalNAc
How it was run: as §1

[13] = molecular target: Gal(b1-4)GlcNAc(b1-3)Gal(b1-4)GlcNAc(b1-3)Gal(b1-4)GlcNAc(b1-2)Man(a1-3)[Gal(b1-4)GlcNAc(b1-3)Gal(b1-4)GlcNAc(b1-3)Gal(b1-4)GlcNAc(b1-2)Man(a1-6)]Man(b1-4)GlcNAc(b1-4)[Fuc(a1-6)]GlcNAc
How it was run: as §1

[14] = molecular target: Gal3S(b1-4)[Fuc(a1-3)]GlcNAc
How it was run: as §1

Gal6S(b1-4)Glc = molecular target: Gal6S(b1-4)Glc
How it was run: as §1

[15] = molecular target: GlcA3S(b1-3)Gal(b1-4)GlcNAc(b1-3)Gal(b1-4)Glc
How it was run: as §1

[16] = molecular target: GlcNAc(b1-2)Man(a1-3)[GlcNAc(b1-4)][GlcNAc(b1-2)Man(a1-6)]Man(b1-4)GlcNAc(b1-4)[Fuc(a1-6)]GlcNAc
How it was run: as §1

[17] = molecular target: GlcNAc(b1-2)[GlcNAc(b1-4)]Man(a1-3)[GlcNAc(b1-4)][GlcNAc(b1-2)[GlcNAc(b1-6)]Man(a1-6)]Man(b1-4)GlcNAc(b1-4)[Fuc(a1-6)]GlcNAc
How it was run: as §1

[18] = molecular target: GlcNAc(b1-2)[GlcNAc(b1-6)]Man(a1-6)[GlcNAc(b1-2)Man(a1-3)]Man(b1-4)GlcNAc(b1-4)GlcNAc
How it was run: as §1

GlcNAc(b1-3)Gal(b1-4)Glc = molecular target: GlcNAc(b1-3)Gal(b1-4)Glc
How it was run: as §1

[19] = molecular target: GlcNAc(b1-3)Gal(b1-4)GlcNAc(b1-3)Gal(b1-4)GlcNAc(b1-2)[GlcNAc(b1-3)Gal(b1-4)GlcNAc(b1-3)Gal(b1-4)GlcNAc(b1-6)]Man(a1-6)[GlcNAc(b1-3)Gal(b1-4)GlcNAc(b1-3)Gal(b1-4)GlcNAc(b1-2)Man(a1-3)]Man(b1-4)GlcNAc(b1-4)[Fuc(a1-6)]GlcNAc
How it was run: as §1

[20] = molecular target: GlcNAc(b1-3)Gal(b1-4)GlcNAc(b1-6)[Gal(b1-3)]GalNAc
How it was run: as §1

[21] = molecular target: GlcNAc(b1-3)Gal(b1-4)GlcNAc(b1-6)[GlcNAc(b1-3)]Gal(b1-4)GlcNAc
How it was run: as §1

B1: LlpB (Pseudomonas fluorescens) (protein)
chain: MGSSHHHHHHSSGLVPRGSHMASSGFRIILFNSANNGTAILPPRNCLVAGQYLESPSKRYKLILEADGNLRLYDNGVPIWVADSSVPYTYVDNRPNTNLVTCFYMQGSAFLVDRVGSRTWATIGDWIDGAADRAYLQVQDDGNVVVVDGVPRWARFGFTPAALPNRGVFYPDHGTGPLPSFPVWSWTF
glycan array binding signal (z-score) (Fuc(a1-2)Gal): -0.044
glycan array binding signal (z-score) (Fuc(a1-2)Gal(b1-3)GalNAc): -0.631
glycan array binding signal (z-score) [1]: -0.114
glycan array binding signal (z-score) [2]: 2.58
glycan array binding signal (z-score) [3]: -0.33
glycan array binding signal (z-score) [4]: 0.032
glycan array binding signal (z-score) [5]: -0.54
glycan array binding signal (z-score) [6]: 1.4
glycan array binding signal (z-score) [7]: 0.466
glycan array binding signal (z-score) (Gal(b1-3)GlcNAc): 0.344
glycan array binding signal (z-score) [8]: 0.129
glycan array binding signal (z-score) [9]: 0.523
glycan array binding signal (z-score) (Gal(b1-4)GlcNAc(b1-2)Man): 3.72
glycan array binding signal (z-score) [10]: 0.362
glycan array binding signal (z-score) [11]: -0.158
glycan array binding signal (z-score) [12]: -0.092
glycan array binding signal (z-score) [13]: 2.11
glycan array binding signal (z-score) [14]: -1.03
glycan array binding signal (z-score) (Gal6S(b1-4)Glc): -1.15
glycan array binding signal (z-score) [15]: -1.73
glycan array binding signal (z-score) [16]: 1.22
glycan array binding signal (z-score) [17]: -0.095
glycan array binding signal (z-score) [18]: 0.893
glycan array binding signal (z-score) (GlcNAc(b1-3)Gal(b1-4)Glc): -0.719
glycan array binding signal (z-score) [19]: 0.375
glycan array binding signal (z-score) [20]: 1.38
glycan array binding signal (z-score) [21]: -0.837
